Results taken from PubChem BioAssay (EPA / NIEHS).
Some structures have more than one record in an assay (separate samples or runs), and their calls can disagree. Active and inactive are the calls of the source. The calls were made as follows, unless noted: active = hit-call score of the fitted dose curve at least 0.9, where 1 is the maximum; inactive = score below 0.9.

How the values were obtained:
[1] = molecular target: Peroxisome proliferator-activated receptor gamma (Homo sapiens) (UniProt P37231); experiment: OT_PPARg_PPARgSRC1_1440: Odyssey Thera (OT) 24-hour Protein-Complementation Assay for Peroxisome Proliferator-activated Receptor Gamma/ SRC-1 Co-activator (AID 2283388; active = hit-call score of the fitted dose curve at least 0.9, where 1 is the maximum)
Procedure, shortened: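 HEK293T transiently transfected with PPARg/SRC-1 split-Venus YFP fusions 48 h before dosing, then treated 24 h at 37C. Fixed cells imaged; nuclear/cytoplasmic 488 nm fluorescence ratio, gain of signal versus DMSO.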

[2] = read-out: Tumor necrosis factor receptor superfamily member 6 (Homo sapiens) (UniProt P25445); experiment: LTEA_HepaRG_FAS: Life Technologies and Expression Analysis (LTEA) Assay for Fas cell surface death receptor (FAS) using HepaRG (AID 2283447); conditions: mRNA level, 48 h; actives raise or lower the signal
Procedure, shortened: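 FAS transcript level was measured by TaqMan qRT-PCR against three housekeeping genes after 48 h chemical exposure. Cells were HepaRG, 0.5% DMSO vehicle, with a top concentration of 100 uM and half-log dilutions over eight points, in duplicate.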

[3] = read-out: Fatty acid synthase (Homo sapiens) (UniProt P49327); experiment: LTEA_HepaRG_FASN: Life Technologies and Expression Analysis (LTEA) Assay for Fatty Acid Synthase (FASN) using HepaRG (AID 2283448); conditions: mRNA level, 48 h; actives raise or lower the signal
Procedure, shortened: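 Transcript-level assay: HepaRG liver cells are treated for 48 h across an eight-point range topping at 100 uM, and FASN mRNA, normalized to three housekeeping genes, is compared with DMSO controls in both directions.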

[4] = read-out: Cyclin Dependent Kinase Inhibitor 1A (CDKN1A), CDKN1A (gene 1026); experiment: LTEA_HepaRG_CDKN1A: Life Technologies and Expression Analysis (LTEA) Assay for Cyclin Dependent Kinase Inhibitor 1A (CDKN1A) using HepaRG (AID 2283450); conditions: mRNA level, 48 h; actives raise or lower the signal
Procedure, shortened: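 Differentiated HepaRG cells in serum-free induction medium, exposed 48 h in duplicate to eight half-log concentrations up to 100 uM in 0.5% DMSO. mRNA measured by TaqMan qRT-PCR, normalized to ACTB, GAPDH, POLR2A; bidirectional fit versus DMSO.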

[5] = read-out: catalase (CAT), CAT (gene 847); experiment: LTEA_HepaRG_CAT: Life Technologies and Expression Analysis (LTEA) Assay for catalase (CAT) using HepaRG (AID 2283452); conditions: mRNA level, 48 h; actives raise or lower the signal;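 as to AC50: TaqMan qRT-PCR signal normalized to ACTB GAPDH and POLR2A housekeeping genes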
Procedure, shortened: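 Expression of CAT was quantified by TaqMan qRT-PCR with ACTB/GAPDH/POLR2A normalization after 48 h chemical exposure of HepaRG. Eight-point half-log series, top 100 uM, in 0.5% DMSO; gain or loss fitted against vehicle.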

[6] = read-out: flavin-containing dimethylaniline monooxygenases 3 (FMO3), FMO3 (gene 2328); experiment: LTEA_HepaRG_FMO3: Life Technologies and Expression Analysis (LTEA) Assay for flavin-containing dimethylaniline monooxygenases 3 (FMO3) using HepaRG (AID 2283453); conditions: mRNA level, 48 h; actives raise or lower the signal;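 as to AC50: FMO3 transcript by TaqMan qRT-PCR normalized to ACTB GAPDH and POLR2A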
Procedure, shortened: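 HepaRG, 48 h exposure, 8-pt half-log series from 100 uM, 0.5% DMSO vehicle, duplicates; FMO3 transcript by Fluidigm TaqMan qRT-PCR, housekeeping-normalized; gain/loss fit vs DMSO.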

[7] = read-out: Cytochrome P450 (CYP1A1), CYP1A1 (gene 1543); experiment: LTEA_HepaRG_CYP1A1: Life Technologies and Expression Analysis (LTEA) Assay for Cytochrome P450 (CYP1A1) using HepaRG (AID 2283454); conditions: mRNA level, 48 h; actives raise or lower the signal
Procedure, shortened: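 Differentiated human HepaRG cells, after 48 h plating, exposed in duplicate for 48 h in serum-free induction medium to 8 half-log concentrations up to 100 uM in 0.5% DMSO. CYP1A1 mRNA by qRT-PCR, normalized to ACTB/GAPDH/POLR2A; bidirectional fit versus DMSO.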

[8] = read-out: CFLAR gene, CFLAR (gene 8837); experiment: LTEA_HepaRG_CFLAR: Life Technologies and Expression Analysis (LTEA) Assay for CFLAR gene using HepaRG (AID 2283455); conditions: mRNA level, 48 h; actives raise or lower the signal
Procedure, shortened: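 HepaRG, 48 h exposure, 8-pt conc-response (100 uM top, half-log), 0.5% DMSO vehicle, duplicates. CFLAR expression by qRT-PCR; ACTB/GAPDH/POLR2A normalization; gain or loss fit vs DMSO baseline.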

[9] = read-out: Forkhead box O1 (FOXO1), FOXO1 (gene 2308); experiment: LTEA_HepaRG_FOXO1: Life Technologies and Expression Analysis (LTEA) Assay for Forkhead box O1 (FOXO1) using HepaRG (AID 2283456); conditions: mRNA level, 48 h; actives raise or lower the signal
Procedure, shortened: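 Readout is FOXO1 transcript level by multiplexed qRT-PCR against three housekeeping genes, curve-fitted in both directions relative to 0.5% DMSO vehicle. Human HepaRG cultures received chemicals for 48 h, up to 100 uM in half-log steps.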

[10] = read-out: Cyclin D2 (CCND2), CCND2 (gene 894); experiment: LTEA_HepaRG_CCND2: Life Technologies and Expression Analysis (LTEA) Assay for Cyclin D2 (CCND2) using HepaRG (AID 2283449); conditions: mRNA level, 48 h; actives raise or lower the signal
Procedure, shortened: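 Read-out is CCND2 mRNA level measured by qRT-PCR in human HepaRG liver cells and normalised to three housekeeping genes. Chemicals were applied for 48 h at up to 100 uM, with gain or loss fitted relative to 0.5% DMSO.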

[11] = read-out: Cyclin D1 (CCND1), CCND1 (gene 595); experiment: LTEA_HepaRG_CCND1: Life Technologies and Expression Analysis (LTEA) Assay for Cyclin D1 (CCND1) using HepaRG (AID 2283451); conditions: mRNA level, 48 h; actives raise or lower the signal
Procedure, shortened: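 Differentiated HepaRG cells exposed 48 h in serum-free induction medium to eight half-log concentrations from 100 uM top, 0.5% DMSO, duplicates. CCND1 mRNA measured by Fluidigm TaqMan qRT-PCR, normalised to ACTB, GAPDH, POLR2A; bidirectional fit.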

[12] = CEETOX_H295R_OHPREG: CeeTox H295R High-throughput Steroidogenesis Assay for OH-Pregnenolone (OHPREG) (AID 2283434); conditions: actives raise or lower the signal
Procedure, shortened: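 Hormone levels in spent medium were measured by tandem mass spectrometry following liquid-liquid extraction. Cells (H295R) had been forskolin-stimulated (10 uM, 48 h) before a 48 h chemical exposure at 0.1% DMSO, with activity fitted in both directions against DMSO.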

[13] = CEETOX_H295R_OHPROG: CeeTox H295R High-throughput Steroidogenesis Assay for OH-Progesterone (OHPROG) (AID 2283435); conditions: actives raise or lower the signal;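 also: human adrenal H295R cells primed 48 h with 10 µM forskolin; 17alpha-hydroxyprogesterone secreted into medium measured by HPLC-MS/MS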
Procedure, shortened: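 Secreted 17alpha-hydroxyprogesterone is read by tandem MS from media of forskolin-primed H295R cells dosed with chemical for 48 h. Activity is fitted in both directions against DMSO baseline; cytotoxic concentrations are re-tested diluted.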

[14] = CEETOX_H295R_ANDR: CeeTox H295R High-throughput Steroidogenesis Assay for Androstenedione (ANDR) (AID 2283436); conditions: actives raise or lower the signal;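 also: human H295R adrenal cells exposed for 48 h with androstenedione measured in medium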
Procedure, shortened: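 Read-out is androstenedione secreted into medium, measured by tandem mass spectrometry after liquid-liquid extraction. Cells were H295R, dosed for 48 h per modified OECD 456; activity fitted in both directions relative to DMSO.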

[15] = CEETOX_H295R_CORTIC: CeeTox H295R High-throughput Steroidogenesis Assay for Corticosterone (CORTIC) (AID 2283437); conditions: actives raise or lower the signal;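 also: corticosterone secreted into medium quantified by mass spectrometry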
Procedure, shortened: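 Corticosterone secreted into medium is measured by reverse-phase HPLC with tandem MS following liquid-liquid extraction. Cells are forskolin-stimulated (10 uM, 48 h) before 48 h test exposure; activity fitted in both directions against DMSO.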

[16] = CEETOX_H295R_DOC: CeeTox H295R High-throughput Steroidogenesis Assay for DOC (AID 2283439); conditions: actives raise or lower the signal
Procedure, shortened: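 Secreted DOC was quantified from H295R media by HPLC-MS/MS after 48 h chemical exposure following 48 h forskolin (10 uM) prestimulation. Values were fitted in both directions relative to DMSO, the negative control and baseline.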

[17] = CEETOX_H295R_PROG: CeeTox H295R High-throughput Steroidogenesis Assay for Progesterone (PROG) (AID 2283442); conditions: actives raise or lower the signal;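 also: human H295R adrenal cells primed with 10 µM forskolin before dosing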
Procedure, shortened: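 H295R adrenal cells prestimulated 48 h with 10 uM forskolin, then exposed 48 h to test chemical in 0.1% DMSO. Progesterone in medium quantified by HPLC-MS/MS after MTBE extraction; viability checked by MTT in same wells.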

Measured: AC50

Sequence of Fatty acid synthase (Homo sapiens) (P49327 whole entry, looked up): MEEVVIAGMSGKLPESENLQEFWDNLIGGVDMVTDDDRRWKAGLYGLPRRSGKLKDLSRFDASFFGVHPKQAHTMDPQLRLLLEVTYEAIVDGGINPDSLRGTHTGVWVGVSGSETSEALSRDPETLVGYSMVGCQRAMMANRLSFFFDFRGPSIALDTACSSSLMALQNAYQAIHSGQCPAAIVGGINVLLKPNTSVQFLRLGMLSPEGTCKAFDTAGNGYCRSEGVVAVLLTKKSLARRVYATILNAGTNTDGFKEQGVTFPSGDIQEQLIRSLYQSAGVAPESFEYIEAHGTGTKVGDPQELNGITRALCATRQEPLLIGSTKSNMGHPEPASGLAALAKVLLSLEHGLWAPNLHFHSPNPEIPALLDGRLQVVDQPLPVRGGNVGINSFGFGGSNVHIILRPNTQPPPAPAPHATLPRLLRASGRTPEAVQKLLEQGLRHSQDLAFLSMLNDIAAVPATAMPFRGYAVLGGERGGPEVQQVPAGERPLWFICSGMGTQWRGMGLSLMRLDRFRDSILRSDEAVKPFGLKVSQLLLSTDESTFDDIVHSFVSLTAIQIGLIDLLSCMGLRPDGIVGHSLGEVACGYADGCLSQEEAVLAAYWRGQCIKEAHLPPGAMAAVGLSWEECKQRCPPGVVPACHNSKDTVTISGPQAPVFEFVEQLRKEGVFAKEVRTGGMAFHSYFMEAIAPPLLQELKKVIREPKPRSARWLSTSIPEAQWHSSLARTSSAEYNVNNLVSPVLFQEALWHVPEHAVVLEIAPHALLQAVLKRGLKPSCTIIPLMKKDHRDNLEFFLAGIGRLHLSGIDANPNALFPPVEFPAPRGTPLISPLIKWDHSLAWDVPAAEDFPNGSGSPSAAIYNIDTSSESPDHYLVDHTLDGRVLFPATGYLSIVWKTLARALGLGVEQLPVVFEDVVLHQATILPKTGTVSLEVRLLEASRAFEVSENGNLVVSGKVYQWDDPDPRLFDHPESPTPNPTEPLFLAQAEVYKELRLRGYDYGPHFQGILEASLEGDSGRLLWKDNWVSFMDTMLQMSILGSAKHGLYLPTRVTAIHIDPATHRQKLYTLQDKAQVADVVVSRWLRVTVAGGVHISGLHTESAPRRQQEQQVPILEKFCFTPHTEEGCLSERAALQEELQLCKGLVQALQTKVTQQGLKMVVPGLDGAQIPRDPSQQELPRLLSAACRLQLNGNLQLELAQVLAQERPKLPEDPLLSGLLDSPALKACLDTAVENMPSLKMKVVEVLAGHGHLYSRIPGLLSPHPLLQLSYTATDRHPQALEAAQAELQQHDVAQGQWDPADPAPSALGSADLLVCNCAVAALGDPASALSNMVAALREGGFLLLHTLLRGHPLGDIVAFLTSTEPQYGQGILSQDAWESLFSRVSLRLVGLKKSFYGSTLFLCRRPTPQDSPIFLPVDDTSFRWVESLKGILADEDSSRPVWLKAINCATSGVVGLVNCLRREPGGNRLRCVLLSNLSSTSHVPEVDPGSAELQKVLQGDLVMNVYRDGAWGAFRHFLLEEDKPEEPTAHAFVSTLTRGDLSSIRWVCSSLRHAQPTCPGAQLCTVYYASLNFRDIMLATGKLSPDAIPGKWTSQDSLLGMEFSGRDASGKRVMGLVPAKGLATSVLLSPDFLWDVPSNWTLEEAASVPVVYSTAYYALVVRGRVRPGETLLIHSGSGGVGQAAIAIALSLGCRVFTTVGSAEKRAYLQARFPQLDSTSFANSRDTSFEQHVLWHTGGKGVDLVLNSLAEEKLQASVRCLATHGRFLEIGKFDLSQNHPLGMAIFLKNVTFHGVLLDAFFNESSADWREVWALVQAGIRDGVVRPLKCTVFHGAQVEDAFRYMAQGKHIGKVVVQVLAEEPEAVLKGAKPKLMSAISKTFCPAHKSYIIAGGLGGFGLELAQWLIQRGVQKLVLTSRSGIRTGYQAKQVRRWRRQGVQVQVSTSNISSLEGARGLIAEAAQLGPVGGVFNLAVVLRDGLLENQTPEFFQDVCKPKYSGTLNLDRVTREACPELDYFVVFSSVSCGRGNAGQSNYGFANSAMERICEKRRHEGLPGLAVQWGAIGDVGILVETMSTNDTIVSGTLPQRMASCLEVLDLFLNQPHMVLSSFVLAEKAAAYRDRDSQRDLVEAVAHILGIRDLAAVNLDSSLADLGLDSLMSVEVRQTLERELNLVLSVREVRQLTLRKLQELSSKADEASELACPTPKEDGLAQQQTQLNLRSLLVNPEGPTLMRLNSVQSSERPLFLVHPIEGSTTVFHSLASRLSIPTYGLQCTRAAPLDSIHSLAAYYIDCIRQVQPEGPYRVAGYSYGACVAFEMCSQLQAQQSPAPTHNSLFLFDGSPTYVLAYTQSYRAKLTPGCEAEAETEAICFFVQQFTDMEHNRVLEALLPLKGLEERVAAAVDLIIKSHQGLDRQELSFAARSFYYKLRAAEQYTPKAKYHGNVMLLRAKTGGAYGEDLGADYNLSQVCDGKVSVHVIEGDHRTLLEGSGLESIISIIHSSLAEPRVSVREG
Sequence of Peroxisome proliferator-activated receptor gamma (Homo sapiens) (P37231 whole entry, looked up, the tested form may be a part): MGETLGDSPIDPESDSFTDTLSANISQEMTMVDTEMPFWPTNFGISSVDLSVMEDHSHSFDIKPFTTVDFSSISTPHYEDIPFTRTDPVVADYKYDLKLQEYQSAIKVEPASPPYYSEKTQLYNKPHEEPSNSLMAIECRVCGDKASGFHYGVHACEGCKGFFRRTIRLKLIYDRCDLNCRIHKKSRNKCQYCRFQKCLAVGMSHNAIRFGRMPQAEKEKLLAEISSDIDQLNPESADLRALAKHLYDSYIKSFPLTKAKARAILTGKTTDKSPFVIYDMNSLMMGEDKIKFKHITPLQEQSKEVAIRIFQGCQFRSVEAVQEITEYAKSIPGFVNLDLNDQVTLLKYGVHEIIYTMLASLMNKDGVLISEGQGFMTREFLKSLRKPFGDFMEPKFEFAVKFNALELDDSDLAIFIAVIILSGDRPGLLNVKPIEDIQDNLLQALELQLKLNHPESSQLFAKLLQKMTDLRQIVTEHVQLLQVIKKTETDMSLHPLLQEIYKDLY

CCOC(=O)C(C)Oc1ccc(Oc2nc3ccc(Cl)cc3o2)cc1 (stereo unspecified)
inactive: [1] | [2] | [3] | [4] | [5] | [6] | [8] | [9]
active: [7] 56.7 µM

CCC(C)OC(=O)N1CCCCC1CCO (stereo unspecified)
active: [7] 64 µM
inactive: [1] | [2] | [3] | [10] | [4] | [5] | [6] | [8] | [9]

CCSC(=O)N(CC(C)C)CC(C)C
active: [7] 50 µM
inactive: [1] | [2] | [3] | [10] | [4] | [5] | [6] | [8] | [9]

COC(=O)c1ccc(I)cc1S(=O)(=O)NC(=O)Nc1nc(C)nc(OC)n1
active: [7] 62.4 µM
inactive: [1] | [2] | [3] | [10] | [4] | [5] | [6] | [8] | [9]

N[C@@H](Cc1cc(I)c(Oc2ccc(O)c(I)c2)c(I)c1)C(=O)O
active: [5] 7.94 µM | [6] 40 µM | [7] 0.0392 µM
inactive: [1] | [2] | [3] | [10] | [4] | [11] | [8] | [9]

O=C(c1ccc(O)cc1O)c1ccc(O)cc1O
not listed: [11] | [12] | [13] | [14] | [15] | [16] | [17]
inactive: all other assays above

COC(=O)CSc1cc(N=c2sc(=O)n3n2CCCC3)c(F)cc1Cl
active: [7] 64.9 µM
inactive: [1] | [2] | [3] | [10] | [4] | [5] | [6] | [8] | [9]

O=C(O)C1(C(=O)Nc2ccc(Cl)cc2Cl)CC1
active: [3] 69.8 µM | [5] 77.4 µM | [6] 67 µM | [7] 50 µM
inactive: [1] | [2] | [4] | [8] | [9]

CCCOC(=O)NCCCN(C)C
not listed: [11] | [12] | [13] | [14] | [15] | [16] | [17]
inactive: all other assays above

COc1c(Cl)ccc(Cl)c1C(=O)O
inactive: [1] | [3] | [10] | [4] | [5] | [6] | [7] | [8] | [9]

N#CSCSc1nc2ccccc2s1
inactive: [1] | [2] | [10] | [4] | [5] | [6] | [8] | [9]
active: [3] 68.3 µM | [7] 49.4 µM

O=C(O)c1ccccc1
inactive: [1] | [2] | [3] | [10] | [4] | [5] | [6] | [7] | [8] | [9]
active: [7] 51.2 µM

CC(C)CCCCCCc1ccc(O)cc1
active: [7] 50 µM
inactive: [1] | [2] | [3] | [10] | [4] | [5] | [6] | [8] | [9]

CC1(C)C(C=C(Cl)Cl)C1C(=O)OCc1cccc(Oc2ccccc2)c1 (stereo unspecified)
active: [13] 11.1 µM | [17] 11.5 µM | [7] 35.9 µM
not listed: [1] | [11]
inactive: all other assays above

CCCCCCC(C)OC(=O)COc1nc(F)c(Cl)c(N)c1Cl (stereo unspecified)
inactive: [2] | [3] | [10] | [4] | [5] | [6] | [7] | [8] | [9]

CCCCOC(=O)C(C)Oc1ccc(Oc2ccc(C(F)(F)F)cn2)cc1 (stereo unspecified)
inactive: [1] | [2] | [3] | [4] | [5] | [6] | [8] | [9]
active: [7] 9.92 µM

CCCN(CCC)c1c([N+](=O)[O-])cc(C(F)(F)F)c(N)c1[N+](=O)[O-]
active: [3] 50 µM | [7] 9.51 µM
inactive: [1] | [2] | [4] | [5] | [6] | [8] | [9]
